Here are results for 62 compounds from PubChem BioAssay AID1376 (SRMLSC, 2008).

Several values for one entry are separate records, joined by “and”; a condition that tells them apart may be missing. Identical values can stand only once. Hit rate of the full screen: of about 220,000 compounds, about 530 (0.24%) were called active. Rule as the data show it: active = inhibition above about 13%; inconclusive = no clear call, values can overlap the other calls; inactive = below that. The full list was thinned out, with actives kept by preference. Measured potencies and affinities stand elsewhere.

In this assay the target is Bifunctional protein GlmU (Mycobacterium tuberculosis (strain ATCC 25618 / H37Rv)) (UniProt P9WMN3). In words: inhibition of mycobacterial GlmU enzyme – biochemical, glucosamine-1-phosphate acetyltransferase (AID 1376).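 Also: 0% = complete reaction with vehicle and 100% = reaction without substrate.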 As to conditions: M. tuberculosis GlmU acetyltransferase enzyme assay; hits give high values;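 tested at 30 µM in the primary screen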.
Chain of Bifunctional protein GlmU (Mycobacterium tuberculosis (strain ATCC 25618 / H37Rv)) (P9WMN3 whole entry, looked up): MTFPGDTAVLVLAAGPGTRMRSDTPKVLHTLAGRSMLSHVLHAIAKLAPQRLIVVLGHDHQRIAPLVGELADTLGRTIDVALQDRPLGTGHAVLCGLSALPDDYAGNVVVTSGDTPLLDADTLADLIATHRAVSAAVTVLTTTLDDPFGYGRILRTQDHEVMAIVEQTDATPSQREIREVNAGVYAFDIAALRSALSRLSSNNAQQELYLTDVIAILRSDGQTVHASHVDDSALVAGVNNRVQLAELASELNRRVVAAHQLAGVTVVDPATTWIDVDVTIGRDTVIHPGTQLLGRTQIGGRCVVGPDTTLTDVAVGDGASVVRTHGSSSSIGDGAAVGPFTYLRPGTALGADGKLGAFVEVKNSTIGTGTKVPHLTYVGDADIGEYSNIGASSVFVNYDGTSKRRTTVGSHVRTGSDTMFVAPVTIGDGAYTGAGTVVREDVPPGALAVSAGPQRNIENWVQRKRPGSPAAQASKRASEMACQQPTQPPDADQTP
The inhibition is the relative decrease from the control value, in per cent. For `O=C(Cc1ccc([N+](=O)[O-])cc1)NCc1ccc2c(c1)OCO2`, the inhibition was -3.22% (inactive).
Regarding `Cc1cccc(-n2c(C)cc(/C=C3/C(=N)N4C(c5ccccc5)=CSC4=NC3=O)c2C)c1`, the inhibition was 1.75% (inactive).
`O=c1c2ccccc2oc2ncccc12`: the inhibition was 3.79% (inactive).
The value for `CCOc1ccc(NC2CCN(C(C)=O)CC2)cc1` was 4.14% (inactive).
Regarding `O=C(O)C(Cc1ccccc1)N1C(=O)/C(=C/c2cccs2)SC1=S` (configuration not stated), the inhibition is 17.4% (active).
The value for `CCOC(=O)c1nc2sc3c(c2c(=O)[nH]1)CCCC3` was 4.84% (inactive) and 1.97% (inactive).
As to `COC(C/C=C\[C@H](O)COCc1ccccc1)OC`, the inhibition was 6.23% (inactive).
In the case of `CCN(CC)C(=O)CSc1nc2ccccc2c(=O)n1CC`, the inhibition is -0.44% (inactive).
With `CC(=O)c1ccc2c(c1)C1C(Cl)C(Sc3ccccc3[N+](=O)[O-])CC1C(c1ccccc1)N2` (configuration not stated), the inhibition is 8.36% (inactive).
On to `COc1ccc(/C=N/n2c(-c3n[nH]c4c3CCC4)n[nH]c2=S)cc1OC`, for which the inhibition is 14.3% (active).
As to `O=C1/C(=C/c2ccco2)SC(=S)N1C1CCS(=O)(=O)C1` (configuration not stated), the inhibition is 5.66% (inactive).
For the compound `O=C(O)C1CC1c1ccc(Br)cc1` (configuration not stated), the inhibition was 2.18% (inactive).
With `COc1ccc(CS(=O)/C(Cl)=C(/Cl)C(=O)Nc2ccc(OC)nc2)cc1` (configuration not stated), the inhibition was 14.6% (active).
As for `S=c1[nH]nc(COc2ccccc2)n1/N=C/c1ccco1`, the figure is 3.61% (inactive).
On to `CCOc1ncccc1C(=O)Nc1nnc(C2CC2)s1`, for which the inhibition is 8.29% (inactive).
The value for `Nc1ccc(Nc2ccccc2)c(S(=O)(=O)O)c1` was 36.2% (active); that for `COc1ccc(-n2cccc2/C=C2/NC(=O)N(c3cccc(Cl)c3)C2=O)cc1` was 1.07% (inactive); that for `C=CCNC(=O)C1CC1(c1ccccc1)c1ccccc1` (configuration not stated) was 4.25% (inactive).
Turning to `Cc1ccc(NC(=O)CSc2nnc(-c3ccco3)c(-c3ccco3)n2)cc1`, the inhibition is 6.2% (inactive).
In the case of `Cn1c(=O)c2c(SCC(=O)NCCc3ccccc3)nc(C3CC3)nc2n(C)c1=O`, the inhibition is 1.2% (inactive).
Turning to `COc1ccc(OC)c(NC(=O)c2ccccc2NC(=O)c2ccco2)c1`, the inhibition was 4.28% (inactive).
With `O=C(NNS(=O)(=O)c1ccccc1)c1sccc1-n1cccc1`, the inhibition was -3.8% (inactive).
As for `CCOc1ccc(N2C(=O)C(Cl)=C(Nc3ccccc3O)C2=O)cc1`, the inhibition was 7.85% (inactive).
Consider `O=C(COC(=O)C12CC3CC(CC(C3)C1)C2)NCCc1ccccc1`, for which the inhibition is 5.26% (inactive).
The value for `CNc1c([N+](=O)[O-])cnn1-c1ccc(C)cc1` was 5.02% (inactive); that for `CC(=O)Nc1ccc(/C(C)=N/NC(=O)c2ccncc2)cc1` was 1.93% (inactive).
With `COc1ccc(OC)c(NC(=O)COC(=O)c2ccc(S(=O)(=O)N3CCOCC3)cc2)c1`, the inhibition was 14.5% (active).
For the compound `O=C(CN1C(=O)S/C(=C\c2ccccc2)C1=O)NNC(=O)c1ccccc1O`, the inhibition is 6.78% (inactive).
As for `CCn1cnc2c1c(=O)n(CC(=O)Nc1ccc3c(c1)OC(F)(F)O3)c(=O)n2Cc1ccccc1`, the figure is -4.42% (inactive); as for `O=C(NC1CCN(C(=O)N2c3ccccc3Sc3ccccc32)CC1)c1ccccc1Cl`, 2.41% (inactive).
For the compound `CCCCOC(=O)CSc1nc2ccccc2o1`, the inhibition is 6.41% (inactive).
Take `Cc1cc(C(=O)O)ccc1-c1ccc(/C=C2\NC(=O)N(Cc3ccccc3Cl)C2=O)o1`: the inhibition was 5.89% (inactive).
`COc1ccc(N/C=C2/Sc3ccccc3NC2=O)cc1`: the inhibition is 0.09% (inactive).
As for `O=C(NNC(=S)NC(=O)c1cccnc1)c1ccc(Cl)cc1`, the figure is -3.46% (inactive); as for `CN(C)c1nc(-c2ccccc2)nc(-c2ccc(Cl)cc2)c1C#N`, -2.64% (inactive).
Consider `Cc1csc(NC(=O)c2sc3nc(-c4cccs4)ccc3c2N)n1`, for which the inhibition is 0.71% (inactive).
As for `O=C1N=c2ccc(Br)cc2=C1c1sc(=S)n(NS(=O)(=O)c2ccccc2)c1O`, the figure is 13.8% (active); as for `CC(C)C1Nc2c(O)cc(Cl)c([N+](=O)[O-])c2C2C=CCC21` (configuration not stated), 4.55% (inactive); as for `Cn1c(Cn2c(=O)sc3ccccc32)nnc1SCC(=O)N1CCc2ccccc21`, -3.8% (inactive).
As to `O=C(O)c1cccc(Cn2c(Cl)c(/C=N/NC(=O)c3ccccc3O)sc2=O)c1`, the inhibition was 5.34% (inactive).
In the case of `COc1ccc(NC(=O)CN2C(=O)c3cccc4cccc2c34)c(OC)c1`, the inhibition is 0.85% (inactive).
The value for `CN(Cc1cnn(C)c1)S(=O)(=O)c1cccc([N+](=O)[O-])c1` was 2.06% (inactive); that for `O=C1CCN(Cc2ccccc2)S(=O)(=O)c2ccccc21` was 1.98% (inactive).
On to `NNC(=O)c1cc2sccc2s1`, for which the inhibition was 14% (active).
Consider `O=C(N/N=C1/CCS(=O)(=O)c2ccc(F)cc21)c1ccccn1`, for which the inhibition is -0.55% (inactive).
Consider `Cc1cc(C)nc(NN=C2CCCC2)n1`, for which the inhibition was -4.71% (inactive).
As to `Cc1ccc2nc3c(nc2c1C)C(O)=C3O`, the inhibition was 2.69% (inactive).
For the compound `CCS(=O)(=O)Nc1ccc(C2=NN(C(=S)Nc3ccccc3)C(c3ccco3)C2)cc1` (configuration not stated), the inhibition is -0.65% (inactive).
Take `Cc1[nH]oc(=O)c1N=Nc1ccccc1`: the inhibition was 8.43% (inactive).
With `O=c1cc(-c2ccccc2Cl)oc2cccc(O)c12`, the inhibition is 3.22% (inactive).
Consider `CC(c1ccccc1)C1CC(=O)N(c2ccc(C(=O)O)cc2)C1=O` (configuration not stated), for which the inhibition is -1.47% (inactive).
As for `Cc1ccc(CNC(=O)c2ccc3c(=O)[nH]c4c(C(=O)NCC5CCCO5)sc(=S)n4c3c2)cc1` (configuration not stated), the figure is 13.2% (active); as for `COc1ccc(C)cc1S(=O)(=O)Nc1ccc2c(c1)OCO2`, 3.25% (inactive); as for `O=C(NC1CC1)C1=C[C@@H](c2ccc(C(F)(F)F)cc2)C[C@@H](OCCCCO)O1`, 0.57% (inactive).
Take `Cc1cc(C)c2c(=O)n(CC(=O)Nc3cccc(Cl)c3C)sc2n1`: the inhibition is 3.9% (inactive).
With `COc1cccc(NC2=NC3(CCCCC3)N=C(N)N2)c1`, the inhibition was 0.3% (inactive).
`COc1ccc([N+](=O)[O-])c(S(=O)(=O)c2ccc(Cl)cc2)n1`: the inhibition was 13.8% (active).
`N/C(=N\S(=O)(=O)c1cc(C(F)(F)F)cc(C(F)(F)F)c1)c1ccccc1`: the inhibition is 4.74% (inactive).
In the case of `Cc1ccc2nc(C)cc(N/N=C/c3cccnc3)c2c1`, the inhibition was -6% (inactive).
In the case of `O=C(O)c1ccc2c3c(cccc13)C(=O)N(c1ccccc1)C2=O`, the inhibition was 5.53% (inactive).
In the case of `O=S(=O)(Nc1nc(CN2CCOCC2)nc2sc3c(c12)CCCC3)c1cc(F)ccc1F`, the inhibition was 2.36% (inactive) and -0.91% (inactive).
`Cc1cc(=O)cc(C)n1-c1ccc(Cl)cc1`: the inhibition is 1.93% (inactive).
